The text below walks through data of PubChem BioAssay.

Structures are written as SMILES. Several values for one entry are separate records, joined by “and”; a condition that tells them apart may be missing. Identical values can stand only once. Activity calls are given as the source filed them.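 How the source made its calls, unless noted: active means compounds whose cell count with miR-34 switched on is under 0.7 times the count with it off; inactive means the rest.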

The nature of assay [1]: viability loss with induced miR-34 in A549 – imaging, A549 dox-inducible miR-34, nuclei and caspase counts, primary screen (AID 1347080). Further: test concentration not given here. The following applies: A549 miR-34 inducible, Hoechst nuclei count, 48 h.
Assay [2] in a line: MELAS cybrid and Rieske KO viability enhancers – cell-based, MELAS cybrids, Rieske KO mouse fibroblasts, CellTiter-Glo, primary screen (AID 1508586;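 active means mean z-score across replicates of 1.96 or higher in either the MELAS or the Rieske mutant cell line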;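 further: test concentration not given here; z relative to plate mean and SD of compound and empty wells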). The following applies: low glucose. Background: Cellular ATP, detected with luciferase, serves as a proxy for viable cell number.
The nature of assay [3]: galactose survival enhancers in mitochondrial complex I cybrids – cell-based, galactose medium, ATP luminescence, primary screen (AID 1645843;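 active means z-score of at least 1.8 in each of two replicates, scored against plate mean and spread of sample wells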;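 further: positive z means more ATP and so rescue of galactose-driven cybrid death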). The following applies: complex I mutant cybrid cells, 72 h, stronger effect = higher value.
[4] abbreviates: stronger effect = lower value, cell number ratio, induced over uninduced.
The mark [5] stands for this setting: measured here: relative caspase fold change +Dox/-Dox.
Where [6] appears, read: measured here: total cells with miR-34 induction, stronger effect = lower value.
Setting [7] is: measured here: total cells without miR-34 induction.
[8] abbreviates: MELAS cybrid survival, CellTiter-Glo 48 h, stronger effect = higher value.
The mark [9] stands for this setting: Rieske KO mouse fibroblast survival, CellTiter-Glo 72 h.

Take `O=c1c2nccnc2ncn1Cc1scnc1-c1ccccc1`: the values for the fold change in assay [1] (setting [4]) and in assay [1] (setting [5]) were 0.893 (inactive) and 0.515, respectively. In addition, the values for the cell count in assay [1] (setting [6]) and in assay [1] (setting [7]) were 8870 and 9940, respectively. Besides, the values for the z-score in assay [2] (setting [8]), in assay [2] (setting [9]) and in assay [3] were -0.26 (inactive), -0.294 and -0.445 (inactive), respectively.
In the case of `NC(=O)c1ccccc1-c1cccc2ccccc12`, the figures for the fold change in assay [1] (setting [4]) and in assay [1] (setting [5]) were 0.84 (inactive) and 1.62, respectively. Moreover, the cell count in assay [1] (setting [6]) turned out to be 7950; in assay [1] (setting [7]), 9470. The z-score in assay [2] (setting [8]) was -0.37 (inactive); in assay [2] (setting [9]) it was 0.135; in assay [3], -0.38 (inactive).
`O=S(=O)(O)CCCN1CCOCC1`: the fold change is 0.928 (inactive) in assay [1] (setting [4]) and 0.665 in assay [1] (setting [5]). Also, the cell count turned out to be 8750 in assay [1] (setting [6]) and 9420 in assay [1] (setting [7]). The z-score was 0.595 (inactive) in assay [2] (setting [8]), -0.353 in assay [2] (setting [9]) and 0.105 (inactive) in assay [3].
As for `O=C(O)CCCc1nc(-c2cccc([N+](=O)[O-])c2)no1`, the fold change was 0.855 (inactive) in assay [1] (setting [4]) and 0.356 in assay [1] (setting [5]). The cell count in assay [1] (setting [6]) turned out to be 7990; in assay [1] (setting [7]) it was 9350. Also, the z-score is 1.15 (inactive) in assay [2] (setting [8]), -0.0224 in assay [2] (setting [9]) and 0.71 (inactive) in assay [3].
On to `NC(=O)NC(Cc1ccccc1)C(=O)O` (stereo not drawn), for which the values for the fold change in assay [1] (setting [4]) and in assay [1] (setting [5]) were 0.889 (inactive) and 0.725, respectively. For the same compound, the cell count in assay [1] (setting [6]) was found to be 8700; in assay [1] (setting [7]) it was 9790. The values for the z-score in assay [2] (setting [8]), in assay [2] (setting [9]) and in assay [3] were -0.32 (inactive), -0.255 and 0.66 (inactive), respectively.
Take `O=c1[nH]cnc2sc3c(c12)CCCC3`: the fold change in assay [1] (setting [4]) is 0.885 (inactive); in assay [1] (setting [5]), 0.876. In addition, the cell count in assay [1] (setting [6]) was 8460; in assay [1] (setting [7]), 9560. Further, the z-score in assay [2] (setting [8]) is -0.212 (inactive); in assay [2] (setting [9]), 0.0845; in assay [3], 0.635 (inactive).
In the case of `OCCNc1ncnc2oc(-c3ccccc3)c(-c3ccccc3)c12`, the fold change was 0.989 (inactive) in assay [1] (setting [4]) and 0.446 in assay [1] (setting [5]). For the same compound, the cell count is 5100 in assay [1] (setting [6]) and 5160 in assay [1] (setting [7]). Moreover, the z-score in assay [2] (setting [8]) was 0.83; in assay [2] (setting [9]), 7.8; in assay [3], -1.23 (inactive).
Take `Nc1nc(-c2ccoc2)c2[nH]cnc2n1`: the fold change in assay [1] (setting [4]) was 0.933 (inactive); in assay [1] (setting [5]), 1.81. Also, the cell count in assay [1] (setting [6]) stood at 9520; in assay [1] (setting [7]), 10200. The z-score was -0.0543 (inactive) in assay [2] (setting [8]), -0.319 in assay [2] (setting [9]) and -0.485 (inactive) in assay [3].
As to `NS(=O)(=O)c1ccc(CCC(=O)O)cc1`, the fold change in assay [1] (setting [4]) was 0.881 (inactive); in assay [1] (setting [5]) it was 0.214. Moreover, the cell count in assay [1] (setting [6]) stood at 8780; in assay [1] (setting [7]), 9960. The z-score was 0.234 (inactive) in assay [2] (setting [8]), -0.0972 in assay [2] (setting [9]) and 0.14 (inactive) in assay [3].
Consider `Cc1nonc1CN(C)c1ncnc2nc[nH]c12`, for which the results for the fold change in assay [1] (setting [4]) and in assay [1] (setting [5]) were 0.907 (inactive) and 0.714, respectively. For the same compound, the values for the cell count in assay [1] (setting [6]) and in assay [1] (setting [7]) were 9230 and 10200, respectively. For the same compound, the z-score was -0.379 (inactive) in assay [2] (setting [8]), -0.0852 in assay [2] (setting [9]) and -0.565 (inactive) in assay [3].
In the case of `Cc1csc(CNC(=O)Cc2csc(-c3ccccc3)n2)n1`, the fold change was 0.931 (inactive) in assay [1] (setting [4]) and 1.12 in assay [1] (setting [5]). For the same compound, the results for the cell count in assay [1] (setting [6]) and in assay [1] (setting [7]) were 8110 and 8710, respectively. Further, the figures for the z-score in assay [2] (setting [8]), in assay [2] (setting [9]) and in assay [3] were 0.125 (inactive), 0.0782 and -0.44 (inactive), respectively.
Take `CC(=O)NCC1CN(c2ccc(N3CCOCC3)c(F)c2)C(=O)O1` (stereo not drawn): the fold change in assay [1] (setting [4]) is 0.917 (inactive) and 0.981 (inactive); in assay [1] (setting [5]), 1.72 and 0.989. For the same compound, the cell count in assay [1] (setting [6]) is 6880 and 7480; in assay [1] (setting [7]) it was 7500 and 7630. The z-score in assay [2] (setting [8]) was -0.285 (inactive); in assay [2] (setting [9]), 0.466; in assay [3], 0.65 (inactive).
As for `COc1ccc2c(C(=O)N(C)C3CCN(C)C3)cc(-c3cnn(C)c3)nc2c1` (stereo not drawn), the fold change in assay [1] (setting [4]) is 0.88 (inactive); in assay [1] (setting [5]) it was 1.02. Besides, the cell count in assay [1] (setting [6]) was 8530; in assay [1] (setting [7]), 9700. Further, the z-score in assay [2] (setting [8]) was -0.325 (inactive); in assay [2] (setting [9]), -0.194; in assay [3], -0.495 (inactive).
Turning to `CS(=O)(=O)Nc1ccc(C(=O)O)cc1`, the fold change in assay [1] (setting [4]) was 0.918 (inactive); in assay [1] (setting [5]), 0.714. The cell count in assay [1] (setting [6]) was 8860; in assay [1] (setting [7]) it was 9650. The z-score in assay [2] (setting [8]) was 0.13 (inactive); in assay [2] (setting [9]) it was -0.244; in assay [3], 0.365 (inactive).
`CCc1c(C)[nH]n(-c2nn[nH]n2)c1=O`: the fold change in assay [1] (setting [4]) was 0.897 (inactive); in assay [1] (setting [5]), 0.608. In addition, the results for the cell count in assay [1] (setting [6]) and in assay [1] (setting [7]) were 8110 and 9050, respectively. In addition, the z-score is -1.16 (inactive) in assay [2] (setting [8]), -0.864 in assay [2] (setting [9]) and 0.055 (inactive) in assay [3].
Consider `OCC1OC(Oc2cc(O)cc(C=Cc3ccc(O)cc3)c2)C(O)C(O)C1O` (stereo not drawn), for which the fold change in assay [1] (setting [4]) was 0.967 (inactive) and 0.947 (inactive); in assay [1] (setting [5]), 1.94 and 0.831. In addition, the cell count in assay [1] (setting [6]) was 9700 and 8270; in assay [1] (setting [7]), 10000 and 8720. In addition, the values for the z-score in assay [2] (setting [8]), in assay [2] (setting [9]) and in assay [3] were -0.124 (inactive), -0.651 and 0.4 (inactive), respectively.
As to `O=C(O)C=Cc1ccccc1O`, the fold change in assay [1] (setting [4]) was 0.911 (inactive); in assay [1] (setting [5]), 0.83. The cell count in assay [1] (setting [6]) was determined as 8740; in assay [1] (setting [7]), 9590. In addition, the z-score in assay [2] (setting [8]) is 0.0698 (inactive); in assay [2] (setting [9]), 0.0548; in assay [3] it was 0.245 (inactive).
In the case of `CCn1ncc(NC(=O)Cn2nc(C)c(-c3cccc(C(C)=O)c3)c2C)n1`, the fold change in assay [1] (setting [4]) was 0.83 (inactive); in assay [1] (setting [5]) it was 2.28. Besides, the results for the cell count in assay [1] (setting [6]) and in assay [1] (setting [7]) were 2420 and 2910, respectively. Moreover, the z-score in assay [2] (setting [8]) is -0.514 (inactive); in assay [2] (setting [9]), -0.567; in assay [3] it was -0.465 (inactive).
As for `O=S(=O)(O)CCCSc1nc2ccccc2s1`, the fold change in assay [1] (setting [4]) was 0.906 (inactive); in assay [1] (setting [5]), 0.489. Moreover, the cell count in assay [1] (setting [6]) came out at 8800; in assay [1] (setting [7]) it was 9700. In addition, the z-score is -0.268 (inactive) in assay [2] (setting [8]), -0.142 in assay [2] (setting [9]) and 0.7 (inactive) in assay [3].
Take `C[C@H](NC(=O)c1cnc(-c2ccccc2)[nH]1)c1ccccc1`: the fold change is 0.876 (inactive) in assay [1] (setting [4]) and 2.24 in assay [1] (setting [5]). For the same compound, the cell count was determined as 7380 in assay [1] (setting [6]) and 8420 in assay [1] (setting [7]). Further, the z-score in assay [2] (setting [8]) was 0.341 (inactive); in assay [2] (setting [9]), -0.103; in assay [3] it was -0.6 (inactive).
As to `COc1cc(F)c(-c2nc3c(cnn3Cc3cccs3)[nH]2)c(F)c1`, the fold change is 0.818 (inactive) in assay [1] (setting [4]) and 1.31 in assay [1] (setting [5]). Besides, the cell count is 6350 in assay [1] (setting [6]) and 7760 in assay [1] (setting [7]). The z-score is -0.593 (inactive) in assay [2] (setting [8]), -0.339 in assay [2] (setting [9]) and 2.49 (active) in assay [3].
Regarding `Cc1cccc(CN2CCN(c3ncnc4sccc34)CC2=O)c1`, the fold change in assay [1] (setting [4]) was 0.946 (inactive); in assay [1] (setting [5]) it was 2.04. Besides, the cell count in assay [1] (setting [6]) was 4670; in assay [1] (setting [7]), 4940. Further, the z-score in assay [2] (setting [8]) was -0.529 (inactive); in assay [2] (setting [9]) it was -0.501; in assay [3], 2.43 (inactive).
In the case of `Cc1cccc2c(C(=O)N3C4CCCCC3CCC4)cc(-c3cncnc3)nc12`, the fold change was 0.922 (inactive) in assay [1] (setting [4]) and 1.14 in assay [1] (setting [5]). The figures for the cell count in assay [1] (setting [6]) and in assay [1] (setting [7]) were 8060 and 8740, respectively. Moreover, the z-score in assay [2] (setting [8]) is 0.139 (inactive); in assay [2] (setting [9]) it was -0.667; in assay [3], -0.275 (inactive).
In the case of `Cc1nsc(NC(=O)N2CCCC(C)(O)C2)n1` (stereo not drawn), the results for the fold change in assay [1] (setting [4]) and in assay [1] (setting [5]) were 0.901 (inactive) and 0.878, respectively. Moreover, the cell count was determined as 9190 in assay [1] (setting [6]) and 10200 in assay [1] (setting [7]). For the same compound, the z-score in assay [2] (setting [8]) is -0.195 (inactive); in assay [2] (setting [9]), -0.423; in assay [3], -0.565 (inactive).
